Experimental data from PubChem BioAssay (NCATS).
Values joined by “and” are separate entries in the source; they are usually repeats but may differ in a detail not shown here. Identical values can stand only once. Inconclusive results are not listed. Active and inactive are the calls of the source. Unless noted, calls come from the whole dose curve.

Columns and labels:
[1] = qHTS for Inhibitors of the Functional Ribonucleoprotein Complex (vRNP) of Lassa (LASV) Arenavirus: LASV Primary Screen - GLuc reporter signal (AID 1347082; calls by dose curve; tested in HEK293 reporter line; note: nearly all actives have a fitted effect of over 60% in size)
[2] = qHTS for Inhibitors of the Functional Ribonucleoprotein Complex (vRNP) of Lassa (LASV) Arenavirus: Viability assay - alamar blue signal for LASV Primary Screen (AID 1347083; calls by dose curve; tested in HEK293 reporter line; note: nearly all actives have a fitted effect of over 80% in size; note: potency is the fitted concentration of half-maximal effect)
[3] = qHTS for Inhibitors of the Functional Ribonucleoprotein Complex (vRNP) of Lymphocytic Choriomeningitis Arenaviruses (LCMV): Viability assay - alamar blue signal for LCMV Primary Screen (AID 1347085; calls by dose curve; tested in HEK293 reporter line; note: nearly all actives have a fitted effect of over 80% in size; note: potency is the fitted concentration of half-maximal effect)
[4] = biological target: Nucleoprotein (Lymphocytic choriomeningitis virus (strain Armstrong)) (UniProt P09992); test: qHTS for Inhibitors of the Functional Ribonucleoprotein Complex (vRNP) of Lymphocytic Choriomeningitis Arenaviruses (LCMV): LCMV Primary Screen - GLuc reporter signal (AID 1347086); note: nearly all actives have a fitted effect of over 70% in size; note: potency is the fitted concentration of half-maximal effect
Sequence of Nucleoprotein (Lymphocytic choriomeningitis virus (strain Armstrong)) (P09992 whole entry, looked up): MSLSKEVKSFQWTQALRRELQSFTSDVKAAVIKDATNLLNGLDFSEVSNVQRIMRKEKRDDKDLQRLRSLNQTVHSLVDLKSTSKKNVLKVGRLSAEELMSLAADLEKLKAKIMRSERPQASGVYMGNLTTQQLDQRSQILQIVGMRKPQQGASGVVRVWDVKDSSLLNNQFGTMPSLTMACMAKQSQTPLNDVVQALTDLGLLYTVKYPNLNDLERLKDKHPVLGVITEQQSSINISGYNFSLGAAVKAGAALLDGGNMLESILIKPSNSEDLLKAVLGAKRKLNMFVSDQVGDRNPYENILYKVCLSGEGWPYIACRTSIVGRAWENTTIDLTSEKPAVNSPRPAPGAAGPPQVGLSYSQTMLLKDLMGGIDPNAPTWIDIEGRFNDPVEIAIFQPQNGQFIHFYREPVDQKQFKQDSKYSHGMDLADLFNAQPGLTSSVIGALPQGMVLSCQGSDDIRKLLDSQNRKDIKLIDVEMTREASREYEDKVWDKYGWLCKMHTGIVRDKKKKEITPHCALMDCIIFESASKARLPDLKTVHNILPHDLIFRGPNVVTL

[5] = system: CRL-7250; test: qHTS assay to identify novel small-molecules to repurpose for Merkel cell carcinoma treatment (AID 1296009; active = well fitted curve in the direction sought with a large enough effect; an effect the other way counts as inactive or inconclusive; note: nearly all actives have a fitted effect of over 60% in size); details: MCC and control cell lines, CellTiter-Glo viability, 72 h; series mostly up to 92 µM
Method in brief: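 Cell viability measured by CellTiter-Glo following 72 hr compound treatment at 37 degree celsius, with NPC and MIPE libraries tested in 8- and 11-point concentration series.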

[6] = Inducers of the Endoplasmic Reticulum Stress Response (ERSR) in human glioma: Validation (AID 504836; active = well fitted curve in the direction sought with a large enough effect; an effect the other way counts as inactive or inconclusive)
Method in brief: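 ERSR induction read as luciferase luminescence (Bright-Glo, 10 min at room temperature) in stably transfected human U87-MG glioma cells exposed to compounds for 16 h, using GRP78 as sensor.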

[7] = Primary qHTS for Huh7 cytotoxicity: counterscreen for inhibitors of MERS-S pseudotyped particle cell entry (AID 1479147); details: outcome: dose series up to 57.1 µM unless noted
[8] = Primary qHTS for Vero E6 cytotoxicity: counterscreen for inhibitors of SARS-S pseudo-typed particle cell entry (AID 1479150); details: outcome: dose series up to 57.1 µM unless noted
[9] = Cytotoxicity counterscreen for inhibitors of SARS-CoV-2 cell entry (AID 1645845); note: nearly all actives have a fitted effect of over 50% in size
Method in brief: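 ATP-content luminescence (ATPLite 1step, 15 min RT) read after 48 h compound exposure of Expi293F cells stably expressing human ACE2; normalized to cells-only wells and media-only wells.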

[10] = qHTS profiling of the MIPE4 collection as inhibitors of Plasmodium falciparum (3D7) proliferation (AID 743344; call rule not given here); details: P. falciparum 3D7 in erythrocytes, SYBR Green DNA fluorescence, 72 h; at 28.5 µM (top of the series) unless noted
Method in brief: (§1)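 Parasite DNA was quantified by SYBR Green I fluorescence (ex 485, em 535 nm) after overnight lysis in saponin/Triton buffer at room temperature. Cultures at 0.3% parasitemia and 2.5% hematocrit were first exposed to compound for 72 h at 37 C; signals were normalised to artemisinin (0.29 uM) and vehicle wells.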

[11] = qHTS profiling of the MIPE4 collection as inhibitors of Plasmodium falciparum (DD2) proliferation (AID 743345; call rule not given here); details: P. falciparum Dd2 in erythrocytes, SYBR Green DNA, 72 h; at 28.5 µM (top of the series) unless noted
Method in brief: as §1

[12] = qHTS profiling of the MIPE4 collection as inhibitors of Plasmodium falciparum (HB3) proliferation (AID 743347; call rule not given here); details: P. falciparum HB3 in erythrocytes, SYBR Green DNA, 72 h; at 28.5 µM (top of the series) unless noted
Method in brief: as §1

[13] = Primary qHTS for inhibitors of SARS-S pseudo-typed particle cell entry (AID 1479145); note: nearly all actives have a fitted effect of over 45% in size
[14] = Primary qHTS for inhibitors of MERS-S pseudo-typed particle cell entry (AID 1479149); note: nearly all actives have a fitted effect of over 60% in size
[15] = Primary qHTS to identify inhibitors of SARS-CoV-2 cell entry (AID 1645846); details: activity change, negative = inhibition: at 57.1 µM (top of the series) unless noted; note: nearly all actives have a fitted effect of over 45% in size
Method in brief: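 Inhibition of spike-mediated entry was scored in human ACE2-transfected Expi293F cells. Particles were MLV-pseudotyped with Wuhan-Hu-1 S carrying a 19-aa C-terminal deletion; signal was luciferase after two days, scaled between spike PP and fusion-protein-free PP.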

[16] = VSVG counterscreen qHTS to identify inhibitors of SARS-CoV-2 cell entry (AID 1645847); note: potency is the fitted concentration of half-maximal effect; nearly all actives have a fitted effect of over 65% in size
Method in brief: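 Luminescence from a luciferase reporter, normalised to bald particle and VSV-G pseudotyped particle wells, is the read-out. Cells are HEK293 expressing human ACE2, exposed to compound 1 h before a 48 h particle infection at 37 °C.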

[17] = qHTS profiling of the MIPE4 collection as inhibitors of Plasmodium falciparum (DD2) proliferation (Rep 2) (AID 743346; call rule not given here); details: P. falciparum Dd2 in erythrocytes, SYBR Green DNA, 72 h; at 28.5 µM (top of the series) unless noted
Method in brief: as §1

C=CC1=C(C(=O)O)N2C(=O)[C@@H](NC(=O)C(=NO)c3csc(N)n3)[C@H]2SC1
inactive: Potency [1] | Potency [2] | Potency [3] | Potency [4] | Potency [5]

O=C(O)[C@H](CC(=O)N1C[C@@H]2CCCC[C@H]2C1)Cc1ccccc1
inactive: Potency [1] | Potency [2] | Potency [3] | Potency [4] | Potency [5]

OC(CCN1CCCCC1)(c1ccccc1)C1CCCCC1 (stereo not given)
inactive: outcome [6] | Potency [1] | Potency [2] | Potency [3] | Potency [4] | outcome [7] | outcome [8] | Potency [5]

Cc1cnc(Nc2cccc(CN3CCOCC3)c2)nc1Nc1cccc(S(=O)(=O)NC(C)(C)C)c1
inactive: Potency [1] | Potency [2] | Potency [3] | Potency [4] | Potency [9] | Potency [5]

CC(=O)N[C@@H]1[C@H](O[C@@H]2c3ccc(c(Cl)c3)Oc3cc4cc(c3O[C@H]3O[C@H](CO)[C@@H](O)[C@H](O)[C@H]3NC(=O)CCCCCCCC(C)C)Oc3ccc(cc3Cl)C[C@H]3NC(=O)[C@H](N)c5ccc(O)c(c5)Oc5cc(O)cc(c5)[C@H](NC3=O)C(=O)N[C@H]4C(=O)N[C@H]3C(=O)N[C@@H]2C(=O)N[C@@H](C(=O)O)c2cc(O)cc(O[C@H]4O[C@H](CO)[C@@H](O)[C@H](O)[C@H]4O)c2-c2cc3ccc2O)O[C@H](CO)[C@@H](O)[C@@H]1O
inactive: Potency [1] | Potency [2] | Potency [3] | Potency [4] | Potency [5]

CN(C)CC(C)(C)CNc1nn2c(-c3ccccc3)nnc2cc1C1CCC1
inactive: Potency [1] | Potency [9] | Potency [5]
active: Potency [2] 15.3 µM | Potency [3] 2.17 µM | Potency [4] 17.2 µM

CN1c2cc(O)c(N=NC(N)=O)cc2CC1S(=O)(=O)O (stereo not given)
54.6%: growth, % of control [12]
64.1%: parasite growth remaining, % of DMSO control (lower = more inhibition) [11]
inactive: Potency [1] | Potency [2] | Potency [3] | Potency [4] | Potency [13] | outcome [7] | Potency [14] | outcome [8] | Potency [9] | Potency [5]
37.8%: parasite growth, % of DMSO control [10]
4.67%: activity change, negative = inhibition [15]

O=C(O)CCn1c2c(c3ccccc31)C[C@H](NS(=O)(=O)c1ccc(F)cc1)CC2
inactive: Potency [1] | Potency [2] | Potency [3] | Potency [4] | Potency [13] | outcome [7] | Potency [14] | outcome [8] | Potency [9] | Potency [5]
-25.2% and -23.3%: activity change, negative = inhibition [15]

C[C@@H]1CCO[C@H]2Cn3cc(C(=O)NCc4ccc(F)cc4F)c(=O)c(O)c3C(=O)N12
inactive: Potency [1] | Potency [2] | Potency [3] | Potency [4] | Potency [13] | outcome [7] | Potency [14] | outcome [8] | Potency [9] | Potency [5]
active: Potency [16] 0.0076 µM

C=CC[N+]1([C@H]2C[C@H]3[C@@H]4CC[C@H]5C[C@H](O)[C@@H](N6CCOCC6)C[C@]5(C)[C@@H]4CC[C@]3(C)[C@H]2OC(C)=O)CCCC1
inactive: Potency [1] | Potency [2] | Potency [3] | Potency [4] | Potency [5]

CON=C(C(=O)N[C@@H]1C(=O)N2C(C(=O)OCOC(=O)C(C)(C)C)=C(C=Cc3scnc3C)CS[C@H]12)c1csc(N)n1
inactive: Potency [1] | Potency [2] | Potency [3] | Potency [4] | Potency [5]

NC1CCC(Nc2nc(Nc3ccc(C(=O)N4CCCCC4)cc3)c3ncn(-c4cccc(F)c4)c3n2)CC1 (stereo not given)
inactive: Potency [1] | Potency [2] | Potency [3] | Potency [4] | Potency [5]

COc1cc([C@H]2Oc3cc([C@H]4Oc5cc(O)cc(O)c5C(=O)[C@H]4O)ccc3O[C@H]2CO)ccc1O
inactive: Potency [1] | Potency [2] | Potency [3] | Potency [4] | Potency [5]

COc1ccc(C2(C#N)CCC(C(=O)O)CC2)cc1OC1CCCC1 (stereo not given)
101%: parasite growth remaining, % of DMSO control (lower = more inhibition) [11]
91.7%: parasite growth, % of DMSO control [10]
88.4%: parasite growth, % of control (lower = inhibition) [17]
-18.7%: activity change, negative = inhibition [15]
inactive: Potency [1] | Potency [2] | Potency [3] | Potency [4] | outcome [7] | Potency [14] | outcome [8] | Potency [9] | Potency [15] | Potency [5]

N#Cc1ccc(Oc2ccc3c(c2)COB3O)cc1
-3.74%: activity change, negative = inhibition [15]
inactive: Potency [1] | Potency [2] | Potency [3] | Potency [4] | outcome [7] | Potency [14] | Potency [9] | Potency [15] | Potency [5]
